# NALP1 inh – inhibitors of NALP1 inflammasome in yeast. S. cerevisiae NALP1/ASC/caspase-1 growth, X-gal OD620, 72 h. inhibition, % at 10 µM. 280,000 tested, 0.61% active. AID 2071; in the data active = inhibition mostly above about 24%, no sharp cut-off; inactive = mostly below about 32%
# NLRP3 yeast inh – inhibitors of NALP3 inflammasome in yeast. 330,000 tested, 0.39% active. inhibition, % at 10 µM. Yeast reconstituted NLRP3/ASC/caspase-1, beta-gal luminescence, 24 h. AID 2825;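 active = inhibition of 50% or more; inactive = inhibition below 50%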;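 also: plate controls were induced DMSO wells for no effect and uninduced yeast grown without galactose for full effect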
# tim23-1 inh – growth inhibitors of tim23-1 mutant yeast. AID 463212. 330,000 tested, 1.3% active. S. cerevisiae tim23-1 growth, BacTiter-Glo luminescence, 24 h. inhibition, % at 20 µM;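 active = growth inhibition of the mutant yeast at or above 50%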;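 also: temperature-sensitive mutant grown at 25 °C; plate controls were DMSO-treated mutant yeast for no effect and medium wells lacking yeast for full effect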
# TIM10 inh – inhibits growth of TIM10 yeast strain | 330,000 tested, 1.4% active | AID 463195 | inhibition, % at 10 µM | S. cerevisiae TIM10 strain growth, BacTiter-Glo luminescence, 24 h;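 active = inhibition of 40% or more at the single tested concentration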;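 also: wild-type TIM10 isogenic control strain grown at permissive 25 °C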
# tim10-1 inh – growth inhibitors of tim10-1 mutant yeast. S. cerevisiae tim10-1 ts strain growth, BacTiter-Glo, 24 h. inhibition, % at 20 µM. 330,000 tested, 2.2% active. AID 463190;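 active = inhibition of at least 40%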;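 also: mutant grown at 25 °C; 0% = DMSO wells with yeast and 100% = wells holding no yeast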
# PfHsp90 set2 – inhibits growth of yeast expressing Plasmodium falciparum Hsp90; inhibition, % at 9.4 µM; S. cerevisiae expressing PfHsp90, BacTiter-Glo ATP, 48 h; yeast lacking PDR1 and PDR3 efflux regulators; 310,000 tested, 0.32% active;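 active = every replicate shows inhibition above about 80%, whatever the replicate mean, limit read from the data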;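 also: 0% = DMSO neutral controls and 100% = 20 µM radicicol positive controls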
# tim23-1 conf – confirmation of tim23-1 mutant yeast growth inhibitors; shares compounds with tim23-1 inh; S. cerevisiae tim23-1 growth, BacTiter-Glo luminescence, 24 h; inhibition, % at 20 µM; 4,400 tested, 83% active;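 active = inhibition above about 39% in either of two replicate wells at 20 µM, limit read from the data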;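 also: temperature-sensitive tim23-1 mutant grown at 25 °C; 0% = DMSO wells with yeast and 100% = medium wells without yeast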
# * = called active by the depositor; x = not tested or not shown. An excerpt weighted towards active compounds, which were near 4.2% of everything screened.
SMILES,NALP1 inh,NLRP3 yeast inh,tim23-1 inh,TIM10 inh,tim10-1 inh,PfHsp90 set2,tim23-1 conf
CC(OC(=O)c1ccco1)C(=O)NCc1ccc2c(c1)OCO2 (stereo not given),23,13,-2,-5,-6,-10,x
O=C(CSCc1ccccc1)N/N=C/c1ccccc1OCc1ccccc1,-6,8,20,19,23,0,x
Cc1ccc(Cl)cc1NC(=O)N[C@@H](CC(C)C)C(=O)O,31,8,10,8,-17,-3,x
CNC(=S)N/N=C/c1ccc(-c2ccc(C(=O)O)cc2)o1,-6,2,50*,28,31,59,44*
Oc1ccccc1/C=N/n1c(-c2ccccc2)n[nH]c1=S,-6,11,51*,32,17,7,39
CCCNC(=S)Nc1ccccc1,11,8,31,12,-12,6,x
CCOC(=O)c1c(-c2ccccc2)oc2ccc(OCC)cc12,30,11,-5,-6,18,-2,x
CCCCCCn1c(=O)c(-c2ccccc2)c(O)c2ccccc21,12,22,50*,2,12,x,44*
Cc1ccc2c(C)nc(NC3=NCN(CCc4ccccc4)CN3)nc2c1,18,x,x,x,x,x,x
Cc1cc(NC2CCCC2)n2ncc(-c3ccccc3)c2n1,30,15,50*,22,37,-21,18
CN(C)CCCN1C(=O)c2cccc3c(Br)ccc(c23)C1=O,11,3,62*,28,38,11,71*
O=C(COc1ccccc1)N/N=C/c1ccc([N+](=O)[O-])o1,21,15,54*,31,39,-14,75*
CCC1CCCCN1S(=O)(=O)c1ccc(NC(=O)c2ccncc2)cc1 (stereo not given),17,-5,79*,24,32,18,30
O=c1oc2ccccc2cc1-c1nc(-c2ccccc2)no1,2,49,-8,6,-1,16,x
COc1ccccc1NC(=S)NC(=O)CC(C)C,15,23,51*,25,28,-11,27
NC(=O)COc1ccc(C(=O)/C=C2/C(=O)Nc3ccccc32)cc1,11,18,30,35,34,5,x
CC(NC(=O)C1CCN(C(=O)Nc2ccccc2)CC1)c1ccccc1 (stereo not given),x,15,8,8,26,20,x
Cc1nn(Cc2ccccc2)c(C)c1C(=O)N1CCN(S(=O)(=O)/C=C/c2ccccc2)CC1,x,9,9,4,13,-37,x
CCCN1CCN(C(=O)CS(=O)(=O)Cc2nc(-c3cccc(OC)c3)oc2C)CC1,25,5,25,3,-6,20,x
CCOC(=O)C1=C(C2=CCCCC2)c2ccc(OC)cc2N(S(=O)(=O)C(F)(F)F)C1C(=O)OCC (stereo not given),x,x,53*,25,36,-15,40*
CCOC(=O)c1c(C)oc2c1c(C(c1cccnc1)N1CCCCC1)c(O)c1ccccc12 (stereo not given),10,11,50*,18,26,x,45*
COc1ccc(OCC(=O)C2CC2)c(C#N)c1,x,4,-5,-1,-8,14,x
Brc1ccc(-c2csc(Nc3nc(-c4ccc(Br)cc4)cs3)n2)cc1,5,6,53*,8,13,-8,12
c1ccc(-c2ccc(-c3nccc4ccccc34)[nH]2)cc1,2,x,x,x,x,x,x
Oc1ccc(Cl)cc1C1=NNC(c2cc(Br)cc3c2OCOC3)C1 (stereo not given),14,1,56*,26,40,-14,56*
O=Cc1ccccc1OCc1ccc2c(c1)OCO2,24,-8,57*,22,0,-11,56*
N#Cc1ccccc1OCC(=O)OCCCOC(=O)COc1ccccc1C#N,19,-6,9,0,2,3,x
CC(C)CCN(C(=S)Nc1cccc(C(F)(F)F)c1)C(C)c1ccccn1 (stereo not given),x,15,54*,37,33,-3,54*
O=C(Nc1cc(C(F)(F)F)cc(C(F)(F)F)c1)c1ccc(Cn2cc(C(F)(F)F)ccc2=O)cc1,2,22,-5,-11,-9,9,x

# Source: PubChem BioAssay
